Measured values published in PubChem BioAssay AID1159580 (chemical genetic matrix, 2015).
Screen size: about 5,500 compounds; about 2,000 (36%) were called active. Inconclusive results (about 18%) are left out. No stated cut-off is given here; in the data, active means normalized growth mostly below about 0.91 (no sharp cut-off); inconclusive means no clear call, values can overlap the other calls; inactive means mostly above about 0.92. The list shows a part of the results.

Experiment: chemical genetic growth profiling, strain panel (AID 1159580);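 further: tested at 20 µM; growth read once vehicle control cultures reached saturation at 30 °C; 1 = growth at the plate median or of vehicle wells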
Settings: growth OD

Measured: normalized growth

CC(=O)N[C@@H](CC(=O)O)C(=O)O
inactive: S. cerevisiae deletion strains, locus YJR043C, strain POL32, stronger effect = lower value 1.01 | S. cerevisiae deletion strains, locus YJR075W, strain HOC1, stronger effect = lower value 1.01 | S. cerevisiae deletion strains, locus YKL009W, strain mrt4, stronger effect = lower value 1.03 | S. cerevisiae deletion strains, locus YKL068W, stronger effect = lower value 1.01 | S. cerevisiae deletion strains, locus YKL085W, strain MDH1 (second series), stronger effect = lower value 1.01 | S. cerevisiae deletion strains, locus YKL085W, strain MDH1, stronger effect = lower value 1.01 | S. cerevisiae deletion strains, locus YKL160W, strain elf1, stronger effect = lower value 0.998 | S. cerevisiae deletion strains, locus YKL190W, strain CNB1, stronger effect = lower value 1.01 | S. cerevisiae deletion strains, locus YKR001C, strain vps1, stronger effect = lower value 1.01 | S. cerevisiae deletion strains, locus YKR026C, strain gcn3, stronger effect = lower value 1.01 | S. cerevisiae deletion strains, locus YKR091W, strain srl3, stronger effect = lower value 1 | S. cerevisiae deletion strains, locus YLL001W, strain dnm1, stronger effect = lower value 1.01 | S. cerevisiae deletion strains, locus YLL026W, stronger effect = lower value 1.01 | S. cerevisiae deletion strains, locus YLL041C, strain sdh2, stronger effect = lower value 1.01 | S. cerevisiae deletion strains, locus YLR027C, strain aat2, stronger effect = lower value 1.02 | S. cerevisiae deletion strains, locus YLR039C, strain RIC1, stronger effect = lower value 0.984 | S. cerevisiae deletion strains, locus YLR058C, strain SHM2, stronger effect = lower value 1.01 | S. cerevisiae deletion strains, locus YLR102C, strain apc9, stronger effect = lower value 1.01 | S. cerevisiae deletion strains, locus YLR221C, strain rsa3, stronger effect = lower value 0.974 | S. cerevisiae deletion strains, locus YLR258W, strain gsy2, stronger effect = lower value 0.997 | S. cerevisiae deletion strains, locus YLR262C, strain YPT6 (second series), stronger effect = lower value 1 | S. cerevisiae deletion strains, locus YLR262C, strain YPT6, stronger effect = lower value 1.01 | S. cerevisiae deletion strains, locus YLR268W, strain sec22, stronger effect = lower value 1.02 | S. cerevisiae deletion strains, locus YLR320W, strain mms22, stronger effect = lower value 0.992 | S. cerevisiae deletion strains, locus YLR330W, strain CHS5, stronger effect = lower value 1.01 | S. cerevisiae deletion strains, locus YLR342W, strain FKS1 (second series), stronger effect = lower value 1.01 | S. cerevisiae deletion strains, locus YLR342W, strain FKS1, stronger effect = lower value 1.01 | S. cerevisiae deletion strains, locus YLR357W, strain rsc2, stronger effect = lower value 1.01 | S. cerevisiae deletion strains, locus YLR370C, strain arc18, stronger effect = lower value 1.01 | S. cerevisiae deletion strains, locus YLR371W, strain rom2, stronger effect = lower value 1.02 | S. cerevisiae deletion strains, locus YLR384C, strain iki3, stronger effect = lower value 0.982 | S. cerevisiae deletion strains, locus YLR418C, strain cdc73, stronger effect = lower value 1.02 | S. cerevisiae deletion strains, locus YML016C, strain PPZ1, stronger effect = lower value 1.01 | S. cerevisiae deletion strains, locus YML032C, strain rad52, stronger effect = lower value 1.01 | S. cerevisiae deletion strains, locus YML120C, strain ndi1, stronger effect = lower value 1.01 | S. cerevisiae deletion strains, locus YML124C, strain tub3, stronger effect = lower value 1.02 | S. cerevisiae deletion strains, locus YMR058W, strain fet3, stronger effect = lower value 1.02 | S. cerevisiae deletion strains, locus YMR078C, strain ctf18, stronger effect = lower value 1 | S. cerevisiae deletion strains, locus YMR125W, strain sto1, stronger effect = lower value 1.01 | S. cerevisiae deletion strains, locus YMR129W, stronger effect = lower value 1 | S. cerevisiae deletion strains, locus YMR205C, strain PFK2, stronger effect = lower value 0.993 | S. cerevisiae deletion strains, locus YMR223W, strain ubp8, stronger effect = lower value 1.01 | S. cerevisiae deletion strains, locus YMR231W, strain pep5, stronger effect = lower value 1 | S. cerevisiae deletion strains, locus YMR263W, strain SAP30, stronger effect = lower value 1.01 | S. cerevisiae deletion strains, locus YMR307W, strain GAS1, stronger effect = lower value 1.03 | S. cerevisiae deletion strains, locus YNL067W, strain RPL9B, stronger effect = lower value 1.02 | S. cerevisiae deletion strains, locus YNL071W, strain lat1, stronger effect = lower value 1.01 | S. cerevisiae deletion strains, locus YNL128W, strain TEP1, stronger effect = lower value 1.02 | S. cerevisiae deletion strains, locus YNL153C, strain GIM3, stronger effect = lower value 1 | S. cerevisiae deletion strains, locus YNL209W, strain ssb2, stronger effect = lower value 1.01 | S. cerevisiae deletion strains, locus YNL233W, strain BNI4, stronger effect = lower value 1 | S. cerevisiae deletion strains, locus YNL248C, strain rpa49, stronger effect = lower value 0.91 | S. cerevisiae deletion strains, locus YNL250W, strain rad50, stronger effect = lower value 1.01 | S. cerevisiae deletion strains, locus YNL271C, strain bni1, stronger effect = lower value 1.02 | S. cerevisiae deletion strains, locus YNL298W, strain CLA4, stronger effect = lower value 1.01 | S. cerevisiae deletion strains, locus YNL307C, strain MCK1, stronger effect = lower value 1.02 | S. cerevisiae deletion strains, locus YNL322C, strain KRE1 (second series), stronger effect = lower value 0.994 | S. cerevisiae deletion strains, locus YNL322C, strain KRE1, stronger effect = lower value 1.01 | S. cerevisiae deletion strains, locus YNR049C, strain mso1, stronger effect = lower value 0.996 | S. cerevisiae deletion strains, locus YNR052C, strain pop2, stronger effect = lower value 1.01 | S. cerevisiae deletion strains, locus YOL006C, strain TOP1, stronger effect = lower value 1.04 | S. cerevisiae deletion strains, locus YOL012C, strain htz1 0.941 | S. cerevisiae deletion strains, locus YOL147C, strain pex11, stronger effect = lower value 1.01 | S. cerevisiae deletion strains, locus YOR001W, strain rrp6, stronger effect = lower value 0.988 | S. cerevisiae deletion strains, locus YOR061W, strain CKA2, stronger effect = lower value 1 | S. cerevisiae deletion strains, locus YOR069W, strain VPS5, stronger effect = lower value 1.01 | S. cerevisiae deletion strains, locus YOR070C, strain gyp1, stronger effect = lower value 1 | S. cerevisiae deletion strains, locus YOR080W, strain dia2, stronger effect = lower value 1 | S. cerevisiae deletion strains, locus YOR083W, strain WHI5, stronger effect = lower value 1 | S. cerevisiae deletion strains, locus YOR106W, strain vam3, stronger effect = lower value 1.01 | S. cerevisiae deletion strains, locus YOR136W, strain idh2, stronger effect = lower value 1.01 | S. cerevisiae deletion strains, locus YOR144C, strain elg1, stronger effect = lower value 1.02 | S. cerevisiae deletion strains, locus YOR184W, strain ser1, stronger effect = lower value 1.01 | S. cerevisiae deletion strains, locus YOR265W, strain rbl2, stronger effect = lower value 1.02 | S. cerevisiae deletion strains, locus YOR270C, strain vph1, stronger effect = lower value 1.01 | S. cerevisiae deletion strains, locus YOR290C, strain snf2, stronger effect = lower value 0.998 | S. cerevisiae deletion strains, locus YOR316C, strain cot1, stronger effect = lower value 1.01 | S. cerevisiae deletion strains, locus YPL051W, strain arl3, stronger effect = lower value 1.03 | S. cerevisiae deletion strains, locus YPL055C, strain LGE1, stronger effect = lower value 1.02 | S. cerevisiae deletion strains, locus YPL078C, strain atp4, stronger effect = lower value 1.02 | S. cerevisiae deletion strains, locus YPL106C, strain sse1, stronger effect = lower value 1.01 | S. cerevisiae deletion strains, locus YPL240C, strain hsp82, stronger effect = lower value 1.01 | S. cerevisiae deletion strains, locus YPL241C, strain CIN2, stronger effect = lower value 1.01 | S. cerevisiae deletion strains, locus YPR119W, strain clb2, stronger effect = lower value 1.02 | S. cerevisiae deletion strains, locus YPR141C, strain kar3, stronger effect = lower value 1.02 | S. cerevisiae deletion strains, locus YPR163C, strain tif3, stronger effect = lower value 1.03 | S. cerevisiae deletion strains, locus YPR167C, strain met16, stronger effect = lower value 1.01 | S. cerevisiae deletion strains, strain wtn01, stronger effect = lower value 1.01 | S. cerevisiae strains, strain wild type, stronger effect = lower value 1.01
